Reference: PubChem BioAssay (EPA / NIEHS)
Calls of active or inactive are those of the source. Rule for the calls: active = hit-call score of the fitted dose curve at least 0.9, where 1 is the maximum; inconclusive = response in the unintended direction; inactive = score below 0.9.

assay: Tanguay_ZF_120hpf_MORT_legacy: (Legacy) Oregon State University Tanguay Lab 120 Hour Post-fertilization zebrafish Assay for Mortality (AID 2283633)
Protocol: Tanguay_ZF_120hpf_legacy is a whole embryo, multiplexed endpoint assay using zebrafish larvae exposed for 120 hours post fertilization on a 96-well plate.Tanguay_ZF_120hpf_MORT_legacy is one of one assay component(s) measured or calculated from the Tanguay_ZF_120hpf_legacy assay. It is designed to make measurements of embryonic mortality as detected with brightfield microscopy of developing zebrafish embryos.Data from the assay component Tanguay_ZF_120hpf_MORT_legacy was analyzed into 1 assay endpoints. This assay endpoint, Tanguay_ZF_120hpf_MORT_legacy, was analyzed in the positive analysis fitting direction relative to DMSO as the negative control and baseline of activity. Using a type of viability reporter, gain-of-signal activity can be used to understand changes in developmentals as they relate to the whole embryo. To generalize the intended target to other relatable targets, this assay endpoint is annotated to the embryonic mortality intended target family, where the subfamily is embryonic mortality.
Zebrafish husbandry: Tropical 5D wild-type adult zebrafish were housed in at an approximate density of 1000 per 100 gallon tank at the Sinnhuber Aquatic Research Laboratory, Oregon State University, Corvallis, OR. Each tank was kept at standard laboratory conditions of 28C on a 14-h light/10-h dark photoperiod in fish water consisting of reverse osmosis water supplemented with a commercially available salt (Instant Ocean). Spawning funnels were placed into the tanks the night prior, and embryos were collected and staged. To increase bioavailability, the chorion was enzymatically removed using pronase (63.6mg/ml, >/= 3.5U/mg, Sigma-Aldrich: P5147) at 4 hours post fertilization (hpf) using a custom automated dechorionator.Chemical exposures: Six hpf dechorionated embryos were placed 1 embryo per well in a 96-well plate prefilled with 90 ul of EM using automated embryo placement systems (AEPS). Ten microliters of each row of dilution plate 2 was added to 2 exposure plates. The final DMSO concentration used was 0.64% (vol/vol). Thirty-two embryos were also exposed to 5uM trimethyltin chloride (positive control). Plates were sealed to prevent evaporation and foil covered to reduce light exposure and kept in a 28C incubator. Embryos were statically exposed until 120 hpf. At 24 hpf, embryos were assessed for photomotor response using a custom photomotor response analysis tool (PRAT) and for developmental toxicity endpoints (MO24: mortality at 24 hpf, DP: developmental progression, SM: spontaneous movement, and NC: notochord distortion). At 120 hpf, locomotor activity was measured using Viewpoint Zebralab and assessed for 18 endpoints. Zebrafish acquisition and analysis program (ZAAP), a custom program designed to inventory, acquire, and manage zebrafish data, was used to collect developmental endpoints as either present or absent (i.e., binary responses were recorded). If mortality occurred for an embryo (at either 24 or 120 hpf), the non-mortality endpoints were not measured.

SMILES	outcome	AC50
CN(C)C(=S)S	inactive	–
CC(C)(C)c1ccccc1O	inactive	–
CC(C)O.CC(C)O.OCCN(CCO)CCO.OCCN(CCO)CCO.[Ti]	inactive	–
CCCCCCCCCCCCc1cccc(S(=O)(=O)O)c1	inactive	–
O=C(O)C1(c2ccc3c(c2)OC[C@H](Cc2ccc(-c4ccccc4)cc2)[C@H]3O)CCCC1	inactive	–
Clc1cccc(Cl)c1	inactive	–
Oc1cc(Cl)c(Cl)cc1Cl	–	24.9 µM (active)
O=C(N[C@H]1CN2CCC1CC2)c1ccc2c(c1)OCCO2	inactive	–
Oc1c(Cl)cc(Cl)cc1Cl	–	24.9 µM (active)
Clc1cccc(Cl)c1Cl	inactive	–
COc1ccccc1N	inactive	–
Cc1cc(C)cc(C)c1	inactive	–
OCCN(CCO)CCO	inactive	–
N#Cc1cccnc1	inactive	–
